# Assay outcomes as filed in PubChem.
# TrxR1 substrate: qHTS Assay for Substrates of Mammalian Selenoprotein Thioredoxin Reductase 1 (TrxR1): qHTS; Thioredoxin reductase 1, cytoplasmic (Rattus norvegicus), O89049; purified TrxR1 substrate turnover, NADPH consumption readout; Potency, µM (highest dose often 114 µM), inactives show at the highest dose activity change, negative = substrate turnover; actives 0.01% (n = 390,000); also: potency is read from the fitted curve at half-maximal effect; % is scaled to controls: 0 for no effect and ±100 for the full control effect; nearly all actives have a fitted effect of over 50% in size
# Target sequence (O89049 whole entry, looked up): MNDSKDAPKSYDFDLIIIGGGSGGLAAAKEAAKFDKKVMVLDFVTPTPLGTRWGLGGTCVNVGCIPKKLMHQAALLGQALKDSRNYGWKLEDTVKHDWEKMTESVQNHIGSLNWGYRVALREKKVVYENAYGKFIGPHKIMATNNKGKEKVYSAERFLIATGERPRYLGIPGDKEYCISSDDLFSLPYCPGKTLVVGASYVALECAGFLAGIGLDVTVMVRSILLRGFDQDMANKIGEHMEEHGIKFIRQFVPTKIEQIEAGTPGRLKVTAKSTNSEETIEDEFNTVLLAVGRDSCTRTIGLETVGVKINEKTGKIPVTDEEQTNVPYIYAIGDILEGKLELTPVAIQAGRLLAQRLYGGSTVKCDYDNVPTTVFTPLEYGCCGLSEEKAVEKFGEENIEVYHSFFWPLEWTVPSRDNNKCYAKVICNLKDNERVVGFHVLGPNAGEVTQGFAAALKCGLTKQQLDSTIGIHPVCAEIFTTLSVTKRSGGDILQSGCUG
#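 Rat TrxR1, dispensed at 90 nM, was prereduced with 400 uM NADPH (final) for 5 min at ~22 deg C, then incubated with compound 15 min before 400 uM selenite. A first-read NADPH fluorescence drop versus no-compound background flagged substrates.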
# AT treatment: qHTS Assay for Identifying a Potential Treatment of Ataxia-Telangiectasia; F2112 A-T fibroblasts, KAP-1 phosphorylation AlphaLISA; neocarzinostatin DNA damage 30 min before lysis; Potency, µM (top dose mostly 57.5 µM), without a hit: at the top dose activation, actives largely listed as activators; actives 0.19% (n = 320,000); AID 485349, 2010; also: potency is read from the fitted curve at half-maximal effect; % of control where 0% means no effect; nearly all actives have a fitted effect of over 45% in size
#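 hTERT-immortalized A-T patient fibroblasts (F2112), 500 cells/well in OPTI-MEM, 1% FBS, got compounds for 60 min, then NCS for 30 min at 37C. Lysates were then assayed for phospho-KAP-1 by AlphaLISA (anti-pKAP1 donor, anti-KAP1 acceptor beads), 6 hr at 25C.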
# rTrxR1 inhibitor: qHTS Assay for Inhibitors of Mammalian Selenoprotein Thioredoxin Reductase 1 (TrxR1): qHTS; recombinant rTrxR1, NADPH fluorescence consumption, selenite substrate; Potency, µM (titrated, usually from 114 µM), for the others: at the top dose activity change, negative = inhibition, most hits filed as inhibitors; actives 1% (n = 390,000); also: potency is read from the fitted curve at half-maximal effect; % is scaled to controls: 0 for no effect and ±100 for the full control effect; nearly all actives have a fitted effect of over 65% in size
#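 Rat TrxR1 (90 nM in the dispensed reagent) was pre-reduced with 400 uM NADPH for 5 min at room temperature, then incubated with compound for 15 min. After 400 uM selenite was added, NADPH fluorescence (Ex 340/Em 450 nm) was followed for 8 min.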
# N370S GC: qHTS Assay for Inhibitors and Activators of N370S glucocerebrosidase as a Potential Chaperone Treatment of Gaucher Disease | AID 2101, 2009 | Potency, µM (doses to about 59.4 µM), without a hit: at the top dose activity change, negative = inhibition, hits mostly inhibitors | N370S GC spleen homogenate, 4MU-glucoside fluorescence | actives 0.092% (n = 330,000) | Lysosomal acid glucosylceramidase (Homo sapiens), P04062;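 also: potency is read from the fitted curve at half-maximal effect; 0% = full enzyme activity and -100% = no enzyme basal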
# pAkt inh: HTS Assay for Inhibitors of Akt Phophorylation: Primary Screen; Neuro2A IGF-stimulated pAkt S473 HTRF, 20 min; hits give low values; activity change, % for hits at 50 µM; actives 0.32% (n = 360,000); AID 651550, 2012; in the data active = activity change below about -80%; inconclusive = mostly about -51% to -80%; also: % is scaled to controls: 0 for no effect and ±100 for the full control effect
#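 Neuro2A cells (4,500/well, DMEM with 0.5% FBS) were treated with compound at a single 50 µM final concentration, stimulated with 6 nM IGF for 20 min at 37 °C, and lysed. Phospho-Akt Ser473 was read by HTRF as 665/615 ratio ×10^4.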
# Pin1 inhibitor: qHTS Assay to Find Inhibitors of Pin1; AID 504891, 2011; Peptidyl-prolyl cis-trans isomerase NIMA-interacting 1 (Homo sapiens), Q13526; Pin1 FP peptide displacement, HiFluor488, 10 min; Potency, µM (series often up to 115 µM), without a hit: top-dose activity, negative = inhibition, hits mostly inhibitors; actives 0.009% (n = 390,000); active = well fitted inhibition curve with a large enough effect in the polarisation, with a control signal flat, not every such curve was filed as active; inconclusive = small, poorly fitted or top-dose-only effect, or effect the other way, or a change in a side signal; inactive = no such curve, though single readings can be large or run the other way; the % refers to the polarisation; also: potency is read from the fitted curve at half-maximal effect; % is scaled to controls: 0 for no effect and ±100 for the full control effect
# Target sequence (Q13526 whole entry, looked up): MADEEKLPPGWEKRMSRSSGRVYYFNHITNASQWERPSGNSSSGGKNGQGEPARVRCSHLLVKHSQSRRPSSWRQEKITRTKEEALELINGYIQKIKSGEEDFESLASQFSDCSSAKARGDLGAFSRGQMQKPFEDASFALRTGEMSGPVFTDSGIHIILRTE
# * = called active by the depositor; i = inactive; ? = inconclusive; / = no result given; [ ] = another dose, or the depositor's remark. The list is not random: actives were taken first. Their share in the collection is about 1.4%. Unless noted, calls follow the shape of the dose curve; as a rule, active = well fitted curve in the direction sought with a large enough effect; inconclusive = small, poorly fitted or top-dose-only effect, or another doubt; inactive = no such curve, though single readings can be large; an effect the other way counts as inactive or inconclusive.
SMILES,TrxR1 substrate,AT treatment,rTrxR1 inhibitor,N370S GC,pAkt inh,Pin1 inhibitor
COc1cc(CN2CCN(S(=O)(=O)c3ccccc3)CC2)cc(OC)c1O,1.5%,/,20µM*,/,/,?
CC1=C(C(=O)Nc2cccnc2)C(c2cccc(O)c2)n2nc(SCc3ccccc3)nc2N1 (stereo not given),3.0%[57.1 µM],/,15.0%[57.1 µM],/,/,3.5%
CCOC(=O)Cc1csc(NC(=O)/C=C/c2ccco2)n1,-3.4%,1.1%,79.4µM*,-13.6%,i,-1.5%
Cc1ccc(S(=O)(=O)N/N=C2/CC(=O)CC(C)(C)C2)cc1[N+](=O)[O-],-2.7%,7.0%,39.8µM*,-2.0%,i,-1.9%
Cc1ccccc1-c1nc(NCc2cccs2)c2ccccc2n1,/,/,/,7.08µM*,/,/
O=C(CSc1ncnc2c1oc1ccccc12)Nc1cccc(C(F)(F)F)c1,3.8%,-1.7%,20.6%,13.9%,i,-4.2%
Cc1ccc2c(CC(=O)N(Cc3ccc(Cl)cc3)Cc3ccco3)coc2c1,-12.5%,/,50.1µM*,/,/,65.2%
CCc1c(C)c2cc(Cl)c(O)c(CN3CCCC3)c2oc1=O,i,25.5%,?,?,i,2.9%
O=C(c1ccco1)N1N=C(c2ccc(Cl)cc2)CC1c1ccco1 (stereo not given),-3.7%,4.7%,39.8µM*,2.6%,i,4.3%
C=C(C)Cn1c(CCNC(=O)CCC)nc2ccccc21,4.6%,-4.9%,12.4%,0.8%,-103.6%*,7.5%
COc1ccc(OCC(=O)Nc2cccc3ncccc23)cc1,-8.2%,-1.4%,3.3%[57.1 µM],3.9%,i,-0.8%
CC(=O)/C=C1\C(=O)N(C)c2ccccc21,20.0%[57.1 µM],/,29.9µM*,/,/,/
Cc1sc(NC(=O)c2ccco2)c(C(c2cccnc2)N2CCCC2)c1C (stereo not given),-1.6%,0.3%,7.94µM*,-25.9%,i,1.1%
COc1ccc(C2=NN(C(=O)c3ccccc3)C(c3cccc([N+](=O)[O-])c3)C2)cc1 (stereo not given),-6.7%,-7.7%,19.2%,?,i,0.1%
COc1ccc(CN2C(=O)N(c3ccc(F)cc3)C(=O)C2CC(=O)Nc2cc(OC)cc(OC)c2)cc1 (stereo not given),-15.7%,/,-24.4%,/,/,?
c1ccc(Oc2c3ccccc3nc3ccccc23)cc1,12.7%[57.1 µM],8.5%,8.91µM*,6.2%,i,1.2%
C=CCNc1nc(NC2CCN(C)CC2)c2cc(OC)c(OC)cc2n1,28.0%,/,-0.5%,/,/,/
O=C(O)c1ccc(N/N=C/C2=C(N3CCOCC3)C(=C\c3ccccc3)/CC2)cc1,-5.9%,5.6%,-27.5%,-14.7%,i,?
Oc1cccc(Nc2nc(-c3ccccc3Cl)nc3ccccc23)c1,-1.5%,4.0%,11.2%,1µM*,i,-1.3%
O=Cc1c(Cl)nc2ccccn2c1=O,21.3%,6.9%,17.8µM*,2.1%,i,-3.3%
CCN1CCOC(=O)C1CC(=O)Nc1ccccc1C(F)(F)F (stereo not given),13.7%,/,?,/,/,4.3%
CCOc1cc(C(Nc2cc(C)ccn2)c2ccc3cccnc3c2O)ccc1OC (stereo not given),-7.1%,/,1.26µM*,/,/,32.3%
c1ccc(P(c2ccccc2)c2cnc3ccccn23)cc1,/,/,/,/,/,-1.2%
COC(=O)c1c(NC(=O)c2cccs2)sc2c1CCC(C)C2 (stereo not given),20.8%,0.0%,12.4%,25.4%,-101.4%*,22.9%
c1ccc(C(c2ccccc2)N2CC3(CCNCC3)C2)cc1,/,/,/,-4.1%,/,/
SMILES,TrxR1 substrate,AT treatment,rTrxR1 inhibitor,N370S GC,pAkt inh,Pin1 inhibitor
CCOc1cc(C2c3c(n[nH]c3C)C(=O)N2c2ccc(Br)cc2)ccc1O (stereo not given),5.0%,-1.8%,?,-1.6%,i,0.6%
CCOC(=O)CCCc1sc(N)nc1-c1[nH]c(=O)[nH]c1C,-5.0%[57.1 µM],-1.1%,7.94µM*,-14.9%,/,?
CCCCCC(O)(CCN1CCCCC1)c1ccc(OCC)cc1 (stereo not given),9.5%[57.1 µM],2.6%,8.91µM*,-13.7%,i,-2.8%
O=[N+]([O-])c1ccc(Sc2ncccn2)c([N+](=O)[O-])c1,-8.6%[57.1 µM],15.3%,?,2.3%,i,-2.4%
CN(C)CCCN(C(=O)CCS(=O)(=O)c1ccccc1)c1nc2cc3c(cc2s1)OCO3,2.5%,3.6%,6.31µM*,-5.8%,i,6.3%
CN1CCN(c2cccc(Nc3nn4c(=O)c5ccc(F)cc5nc4s3)c2)CC1,/,/,/,/,/,10.1%
CC(=O)c1ccc(NC(=S)Nc2cccc3cnccc23)cc1,-8.3%,39.8µM*,22.4µM*,-3.9%,i,-0.7%
C=CCSSSCC=C,/,/,/,13.8%,/,/
CCOc1ccc(N(CC(=O)Nc2ccc(CC)cc2)S(=O)(=O)c2c(C)[nH]c(=O)[nH]c2=O)cc1,-5.8%,-0.8%,3.2%,3.55µM*,i,-0.5%
O=C(NCc1cccnc1)/C(=C\c1ccc(-c2ccc(Br)cc2)o1)S(=O)(=O)c1ccccc1,3.6%,20.5%,31.6µM*,-6.4%,i,24.1%
COc1ccc(C(=O)CCc2ccccc2)c(O)c1,0.2%,/,22.5%,/,i,-0.6%
O=C(CC(Nc1ccc(F)cc1)C(=O)O)c1ccccc1 (stereo not given),-0.5%,2.6%,14.1µM*,5.1%,i,-4.5%
COc1cccc(/C=C2/SC(=S)N(CC(=O)Nc3nccs3)C2=O)c1,-1.8%,/,10.5%,/,/,-0.4%
CC1(C)CC(=O)C(C(C2=C(O)CC(C)(C)CC2=O)c2ccc(O)c([N+](=O)[O-])c2)=C(O)C1,-6.7%,-4.7%,12.6µM*,-23.3%,i,-0.8%
NC(=O)C1CCN(c2nc(-c3ccc(OC(F)(F)F)cc3)cs2)CC1,/,/,/,/,/,-19.2%
CCOC(=O)c1c(C)oc2c1c1c(c3ccccc32)OCN(CCCC(=O)O)C1,-1.2%,7.1%,3.55µM*,7.9%,i,2.1%
O=C(O)/C=C/C(=O)Nc1ccccc1SC(F)(F)F,1.2%,8.1%,35.5µM*,5.3%,i,2.0%
